Bioassay records: PubChem BioAssay, several laboratories
UBC13 inh = UBC13 polyubiquitin chain formation inhibitors, primary screen, biochemical, TR-FRET, uHTS; Ubiquitin-conjugating enzyme E2 N (Homo sapiens), P61088; inhibition, % at 20 µM; hit rate 0.47% among 330,000; in the data active means inhibition above about 45%, passing the limit was not always enough; inconclusive means no clear call, values can overlap the other calls
Target sequence (P61088 whole entry, looked up): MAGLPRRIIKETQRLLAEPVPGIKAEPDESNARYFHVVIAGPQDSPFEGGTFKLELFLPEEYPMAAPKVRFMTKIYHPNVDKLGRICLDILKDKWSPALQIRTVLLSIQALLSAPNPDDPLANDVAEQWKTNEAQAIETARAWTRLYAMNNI
NR3A LBD binder = binders of NR3A ligand-binding domain, primary screen, biophysical, differential scanning fluorimetry, uHTS; Glutamate receptor ionotropic, NMDA 3A (GRIN3A) ligand-binding domain; NR3A LBD differential scanning fluorimetry, Tm shift; 0% = protein alone, 100% = glycine-bound protein; Tm shift relative to glycine control, % at 25 µM; hit rate 2.5% among 340,000;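 active means melting temperature shift of at least 10% of the positive control shift, at one fixed dose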
dFosB act = activators of delta FosB homodimer, primary screen, biochemical, fluorescence polarization, TAMRA-CDK5 oligo, single point. Protein FosB (Mus musculus), P13346. purified delta FosB; percent of positive-control signal above neutral wells. activation, % at 25 µM. hit rate 0.99% among 340,000. AID 493131, 2011;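 active means mean activation above about 17%, with every replicate also reaching it, limit read from the data, passing the limit was not always enough; inconclusive means only one of the two conditions met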
Target sequence (P13346 whole entry, looked up): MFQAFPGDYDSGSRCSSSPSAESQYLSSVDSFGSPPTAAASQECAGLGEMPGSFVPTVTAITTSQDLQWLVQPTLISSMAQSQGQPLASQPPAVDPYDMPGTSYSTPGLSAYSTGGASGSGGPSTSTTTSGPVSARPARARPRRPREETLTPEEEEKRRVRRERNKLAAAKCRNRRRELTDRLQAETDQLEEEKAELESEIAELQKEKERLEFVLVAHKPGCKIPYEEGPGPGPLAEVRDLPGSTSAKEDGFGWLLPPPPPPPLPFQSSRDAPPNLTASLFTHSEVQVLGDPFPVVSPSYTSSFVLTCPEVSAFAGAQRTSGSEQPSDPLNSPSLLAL
NALP1 inh = NALP1 inflammasome inhibitors in reconstituted yeast, colorimetric, S. cerevisiae, triplicate retest. S. cerevisiae NALP1/ASC/caspase-1 growth, X-gal OD620, 72 h. inhibition, % at 10 µM. hit rate 0.61% among 280,000. AID 2071, 2009; in the data active means inhibition mostly above about 24%, no sharp cut-off; inactive means mostly below about 32%
Yeast superoxide = reduction of superoxide in aged yeast, primary screen, HTS; S. cerevisiae aged cells, superoxide DHE fluorescence; hits give low values; superoxide response (% of plate mean), % at 10 µM; hit rate 0.18% among 330,000; AID 2690, 2010;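 active means superoxide response under a set limit, about three screen SD below normal, cut at about 65% in these data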;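 further: yeast aged for seven days with compound at 30 °C before DHE staining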
Large screens that a line does not name were inactive. This is a sample that favours compounds with a hit; in the whole collection about 4.3% have one here.

O=C(NCC1CCCO1)C(=O)N/N=C/c1cccc(Cl)c1 (stereo not given)	none
COc1cccc(CN2CCC(C(=O)N3CCN(Cc4ccc5c(c4)OCO5)CC3)CC2)c1	NR3A LBD binder 13
O=C(/C=C1\SC(=O)N(CC(=O)Nc2ccc(F)cc2)C1=O)Nc1ccc(Cl)cc1	NR3A LBD binder 27.2
CNc1nc(SCc2ccc(C)cc2)nc2c1CCCC2	NALP1 inh 99.4
CCn1nc(C)c(NC(=O)CCSc2nc(-c3ccco3)cc(C(F)(F)F)n2)c1C	NR3A LBD binder 557
CN(C)S(=O)(=O)c1cccc(-c2nn(-c3ccccc3)cc2/C=C(/C#N)C(=O)NCc2ccco2)c1	NR3A LBD binder 15.5
Cc1ccc2[nH]c(-c3cccc(N)c3)cc2c1	NR3A LBD binder 31
COCCN1C(=O)C(CC(=O)Nc2ccc(C(=O)O)cc2)SC1=Nc1ccccc1 (stereo not given)	none
O=C(Cn1c(=O)oc2ccccc21)Nc1ccc(F)cc1	none
Cc1cccc(N(Cc2ccccc2)C(=O)c2cccc(S(=O)(=O)N3CC(C)OC(C)C3)c2)c1 (stereo not given)	none (no result: NALP1 inh)
CCOC(=O)COc1ccc(S(=O)(=O)Nc2ccc3c(c2)OCO3)cc1	NR3A LBD binder 14
O=C(c1cc(COc2ccc(F)cc2Cl)on1)N1CCCCCC1	NR3A LBD binder 14.5
COc1ccc(NC(=O)c2ccc3[nH]c(C)c(C)c3c2)cc1	NR3A LBD binder 29.0
Cc1nc(-c2ccccc2)nc2[nH]ccc(=O)c12	NR3A LBD binder 10
O=C(Nc1nnc(CSCc2ccc(Cl)cc2)s1)c1cccc([N+](=O)[O-])c1	NR3A LBD binder 19
CC(=O)NCCCOc1ccc([N+](=O)[O-])cc1Cl	NR3A LBD binder 10.3
COc1ccc(NC(=O)Cn2nnc(-c3ccccc3NC(=O)c3ccco3)n2)cc1	dFosB act 26.5
Cc1cccc(NC(=O)c2cc(-c3c(C)cc(C)cc3O)n[nH]2)c1	none
CC(C)(C)c1ccc(C(=O)NC(=S)Nc2sc3c(c2C#N)CCC3)cc1	none
CCC1CCCCN1S(=O)(=O)c1ccc(C(=O)N(CCCN(C)C)c2nc3cc4c(cc3s2)OCO4)cc1 (stereo not given)	dFosB act 24.3
CC(C)c1nnc(NC(=O)CCC(=O)NC2CCCc3ccccc32)s1 (stereo not given)	NR3A LBD binder 11
OC(COc1ccc(-c2ccccc2)cc1)CN1CCOCC1 (stereo not given)	none (no result: NR3A LBD binder, dFosB act)
N#Cc1ccc(NC(=O)Cn2cnc([N+](=O)[O-])c2)cc1	none
O=C(NN=C1CCCC1)c1[nH]c2ccc(Br)cc2c1-c1ccccc1	none (no result: dFosB act)
CCOc1ccccc1CNCc1ccc(F)cc1	none
Cc1cc(C(=O)CCC(=O)N(C)CC(=O)Nc2c(Cl)cccc2Cl)c(C)s1	none (no result: NALP1 inh)
CC1(C)CC(Nc2ccc(Nc3ccccc3)cc2)CC(C)(C)N1	none (no result: UBC13 inh)
CC(C)(O)CC[C@@H](O)[C@](C)(O)C1CC[C@@]2(O)C3=CC(=O)[C@@H]4C[C@@H](O)[C@@H](O)C[C@]4(C)C3CC[C@]12C (stereo not given in full)	NR3A LBD binder 10 (no result: NALP1 inh)
CN(C(=O)COC(=O)CSc1ccc([N+](=O)[O-])cc1)C1CCS(=O)(=O)C1 (stereo not given)	none (no result: NALP1 inh)
Cc1ccccc1C1c2[nH]c3ccccc3c2C[C@H]2C(=O)N(C3CCN(Cc4ccccc4)CC3)CC(=O)N12 (stereo not given in full)	dFosB act 76 (no result: NR3A LBD binder)
CSc1nnc2c(n1)OC(c1ccccn1)N(C(C)=O)c1ccccc1-2 (stereo not given)	none
COc1ccccc1[C@@H]1C(c2ccccc2)=NN(c2ccccc2)[C@H]1C(=O)N1CCOC1=O	none (no result: UBC13 inh, NALP1 inh)
Cc1csc(/C(=N/OC(=O)c2ccco2)C(N)=O)n1	none (no result: NALP1 inh)
O=C(C=CC(=O)OC1CCCCC1)OC1CCCCC1	none (no result: UBC13 inh, NALP1 inh, Yeast superoxide)
Oc1c(C=C2N=c3ccccc3=N2)sc(=S)n1-c1ccc(F)cc1	none
Cc1cc(=O)n2nc(N3CCCC(C(=O)NCc4ccccc4Cl)C3)sc2n1 (stereo not given)	none
O=C(Nc1ccc(Cl)c(Cl)c1)Nc1ccccc1C(=O)O	NR3A LBD binder 18
COc1ccccc1NC(=O)C(C)Sc1nc2ccccc2c(=O)n1CC1CCCO1 (stereo not given)	none (no result: NALP1 inh)
O=C(C1CCCN1S(=O)(=O)c1ccc(Cl)c(Cl)c1)N1CCOCC1 (stereo not given)	NR3A LBD binder 10.2
O=C(O)c1ccc(C=NN=C2c3ccccc3-c3ccccc32)cc1	NR3A LBD binder 28 (no result: UBC13 inh, NALP1 inh, Yeast superoxide)
CC(C)n1ncc2c(C(=O)Nc3ccc(S(C)(=O)=O)cc3)cc(C3CC3)nc21	none (no result: NALP1 inh)
CCCCN1CC(=O)N2[C@H]3c4cc(Br)ccc4OC[C@@H]3[C@H](C(=O)OCC)[C@]2(C)C1=O	none (no result: NALP1 inh)
Cc1cc(OC(=O)c2ccc(C)c(C)c2)c([N+](=O)[O-])c(=O)[nH]1	none
CCCC(=O)Nc1ccc(N2CCCCC2)cc1	none
CCOC(=O)c1cc(C)n(S(=O)(=O)c2ccc(C)cc2)c1C	NR3A LBD binder 14
CCOc1ccc(C2Nc3ccc4ccccc4c3-c3c2c(=O)oc2ccccc32)cc1 (stereo not given)	NR3A LBD binder 14
O=C(O)c1ccccc1NS(=O)(=O)c1ccc(NN=Cc2ccccc2F)c([N+](=O)[O-])c1	NR3A LBD binder 10.0 (no result: NALP1 inh)
Cc1cccc(COc2ccc(/C=N/NC(=O)c3nnn(-c4nonc4N)c3C)cc2)c1	dFosB act inconclusive
COc1cc(OC)c2c(c1)OC(=O)CC2c1ccc(C)cc1 (stereo not given)	none (no result: UBC13 inh, NALP1 inh)
COc1ccc(CC(=O)Nc2ccc(S(=O)(=O)N3CCOCC3)cc2)cc1	none (no result: NALP1 inh)
CC1CCCCN1S(=O)(=O)c1ccc(C(=O)N(CCCN(C)C)c2nc3ccc(Br)cc3s2)cc1 (stereo not given)	UBC13 inh 51.7
COc1ccc(CCNCc2ccc(OCc3ccccc3)cc2)cc1	NALP1 inh 45
O=C(NCc1ccccc1)c1ccc(OC2CSC2)cc1	NALP1 inh 35
O=C(C1CCCN1S(=O)(=O)c1ccc(Cl)c(Cl)c1)N1CCCCC1 (stereo not given)	none
CCn1ccnc1CN(C)Cc1cn(-c2cccc(C)c2)nc1-c1cccc(F)c1	none
Cc1ccc2nc(NCCc3ccccc3)c3nncn3c2c1	none (no result: Yeast superoxide)
COc1cc(/C=C2/CCC/C(=C\c3cc(O)c(OC)c(Cl)c3)C2=O)cc(Cl)c1O	NALP1 inh 23.9
Cc1cccc(NS(=O)(=O)c2ccc(C)c(C(=O)NC3CCN(Cc4ccccc4)CC3)c2)c1	none (no result: UBC13 inh, NALP1 inh, Yeast superoxide)
O=C1/C(=C/c2cccnc2)Oc2cc(OS(=O)(=O)c3ccc(Cl)cc3)ccc21	NALP1 inh 41
Cc1cc(F)ccc1S(=O)(=O)Nc1ccccc1C(=O)NC1CCN(Cc2ccccc2)CC1	none (no result: NALP1 inh, Yeast superoxide)
CC12CCC(=O)N1C(C(=O)Nc1ccc(F)c(Cl)c1)CS2 (stereo not given)	none (no result: NALP1 inh)
